A short description of test [1]: antimalarial activity against Dd2 strain (AID 2302;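 active = growth inhibition above 50% at the single 2 µM test dose, taken to imply half-maximal potency below 2 µM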;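 note: 0% = DMSO untreated growth and 100% = chloroquine plus artemisinin killed control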). The conditions noted are these: P. falciparum Dd2 in RBCs, LDH growth readout, 72 h; at 2 µM; stronger effect = higher value.
Test [2] is described as follows: HepG2 cytotoxicity, primary screen, cytotoxicity control for P. falciparum antimalarial project, cell-based, ATP luminescence (AID 2303;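 active = inhibition above 50%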;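 note: 0% = DMSO wells and 100% = digitonin-killed cells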). The conditions noted are these: HepG2 viability, 24-48 h, at 10 µM, stronger effect = higher value.
The target in test [3] is L-lactate dehydrogenase (Plasmodium falciparum (isolate CDC / Honduras)) (UniProt Q27743). As to the kind of experiment: PfLDH activity inhibition – cell lysate, 3D7 strain, counter-screen for P. falciparum growth inhibition project (AID 2304).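 Note: 0% = vehicle and 100% = reference inhibitor.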 The conditions noted are these: P. falciparum 3D7 crude extract, LDH APAD/NBT absorbance; at 2 µM; stronger effect = higher value. (In general: The purpose of a counterscreen is to sort out artefacts and off-target activity.)

Test [4] in a line: inhibition of 3D7 malaria parasite growth – strain 3D7 (AID 2306).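 Note: 0% = DMSO wells and 100% = chloroquine plus artemisinin control wells.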 The conditions noted are these: P. falciparum 3D7 erythrocytic growth, LDH absorbance, 72 h; at 2 µM; stronger effect = higher value.
In test [5] the target is Calcium-dependent protein kinase 1 (Plasmodium falciparum (isolate 3D7)) (UniProt P62344). As to the kind of experiment: PfCDPK1 kinase inhibitors, biochemical, TCAMS library (AID 1159585; cut-off not given, nearly all actives have IC50 up to about 0.98 µM;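 note: inhibitors leave more ATP so luminescence rises with inhibition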). The conditions noted are these: recombinant PfCDPK1, Kinase-Glo ATP depletion luminescence. (Kinase-Glo reads ATP consumption through a luciferase reaction.)
Test [6] has as its target Plasmodium falciparum protein kinase 6 (PK6, PF3D7_1337100) (UniProt Q8IDW1). As to the kind of experiment: PfPK6 kinase inhibitors, biochemical, TCAMS library (AID 1159586). The conditions noted are these: recombinant PfPK6, Kinase-Glo ATP depletion luminescence.
Test [7] addresses Protein kinase 7 (PK7), Plasmodium falciparum 3D7 (PF3D7_0213400) (UniProt Q7YTF7). As to the kind of experiment: inhibition of Plasmodium PK7 catalytic activity – biochemical, TCAMS antimalarial set, Kinase-Glo luminescence (AID 1159587). The conditions noted are these: recombinant PfPK7, Kinase-Glo ATP depletion luminescence.
The target of test [8] is Calcium-dependent protein kinase 4 (Plasmodium falciparum (isolate 3D7)) (UniProt Q8IBS5). As to the kind of experiment: PfCDPK4 kinase inhibitors, biochemical, TCAMS library (AID 1159588; cut-off not given, nearly all actives have IC50 up to about 0.91 µM). The conditions noted are these: recombinant PfCDPK4, Kinase-Glo ATP depletion luminescence.

Values without a mark were called inactive. For some of these results: Entries with a potency or affinity are not part of this list. The source made the active and inactive calls. Unless noted, the rule behind the calls is not given here.

The results in this text go back to PubChem BioAssay.

Sequence of Plasmodium falciparum protein kinase 6 (PK6, PF3D7_1337100) (Q8IDW1 1-305): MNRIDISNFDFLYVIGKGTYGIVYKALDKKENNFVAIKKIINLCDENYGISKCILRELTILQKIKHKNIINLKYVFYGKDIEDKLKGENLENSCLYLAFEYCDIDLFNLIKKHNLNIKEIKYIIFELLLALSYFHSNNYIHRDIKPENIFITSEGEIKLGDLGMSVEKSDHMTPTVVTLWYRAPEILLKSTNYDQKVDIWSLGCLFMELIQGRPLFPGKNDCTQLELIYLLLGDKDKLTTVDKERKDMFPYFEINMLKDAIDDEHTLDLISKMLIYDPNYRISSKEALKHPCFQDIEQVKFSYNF
Sequence of Calcium-dependent protein kinase 4 (Plasmodium falciparum (isolate 3D7)) (Q8IBS5 whole entry, looked up): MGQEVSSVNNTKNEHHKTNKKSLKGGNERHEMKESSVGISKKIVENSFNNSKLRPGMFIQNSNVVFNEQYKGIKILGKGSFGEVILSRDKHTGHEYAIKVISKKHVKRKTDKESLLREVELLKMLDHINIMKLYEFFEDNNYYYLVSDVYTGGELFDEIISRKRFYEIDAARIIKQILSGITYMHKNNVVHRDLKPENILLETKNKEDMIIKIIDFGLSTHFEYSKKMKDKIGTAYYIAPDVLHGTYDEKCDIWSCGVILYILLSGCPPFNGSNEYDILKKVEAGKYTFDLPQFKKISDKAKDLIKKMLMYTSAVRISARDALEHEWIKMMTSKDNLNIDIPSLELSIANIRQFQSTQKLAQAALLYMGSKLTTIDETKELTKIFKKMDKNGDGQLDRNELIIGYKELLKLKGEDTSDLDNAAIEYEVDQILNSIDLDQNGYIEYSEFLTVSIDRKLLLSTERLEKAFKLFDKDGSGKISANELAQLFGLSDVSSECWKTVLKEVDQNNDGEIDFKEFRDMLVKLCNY
Sequence of Calcium-dependent protein kinase 1 (Plasmodium falciparum (isolate 3D7)) (P62344 whole entry, looked up): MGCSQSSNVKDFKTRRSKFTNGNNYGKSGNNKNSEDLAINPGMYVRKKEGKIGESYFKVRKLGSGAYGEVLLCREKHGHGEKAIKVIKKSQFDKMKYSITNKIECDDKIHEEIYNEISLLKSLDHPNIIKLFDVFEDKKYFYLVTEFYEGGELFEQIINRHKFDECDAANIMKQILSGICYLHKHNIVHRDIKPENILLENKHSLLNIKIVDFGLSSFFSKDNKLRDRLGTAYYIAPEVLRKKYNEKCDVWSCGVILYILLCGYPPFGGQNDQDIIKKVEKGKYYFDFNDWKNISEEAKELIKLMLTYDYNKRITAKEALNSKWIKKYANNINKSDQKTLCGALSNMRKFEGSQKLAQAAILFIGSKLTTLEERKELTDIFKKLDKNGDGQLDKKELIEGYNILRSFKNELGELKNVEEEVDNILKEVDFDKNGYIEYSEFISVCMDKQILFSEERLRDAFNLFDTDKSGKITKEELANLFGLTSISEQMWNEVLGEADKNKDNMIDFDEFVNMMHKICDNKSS
Sequence of Protein kinase 7 (PK7), Plasmodium falciparum 3D7 (PF3D7_0213400) (Q7YTF7 1-343): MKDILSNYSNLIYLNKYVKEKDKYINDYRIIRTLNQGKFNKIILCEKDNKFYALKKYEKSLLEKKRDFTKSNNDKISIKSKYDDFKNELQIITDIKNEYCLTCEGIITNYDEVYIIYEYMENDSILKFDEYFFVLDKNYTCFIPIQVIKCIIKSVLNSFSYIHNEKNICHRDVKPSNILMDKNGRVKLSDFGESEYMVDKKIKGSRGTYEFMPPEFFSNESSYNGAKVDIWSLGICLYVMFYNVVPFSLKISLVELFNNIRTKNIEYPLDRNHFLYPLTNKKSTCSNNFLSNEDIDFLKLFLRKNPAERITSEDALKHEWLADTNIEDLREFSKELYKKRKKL
Sequence of L-lactate dehydrogenase (Plasmodium falciparum (isolate CDC / Honduras)) (Q27743 whole entry, looked up): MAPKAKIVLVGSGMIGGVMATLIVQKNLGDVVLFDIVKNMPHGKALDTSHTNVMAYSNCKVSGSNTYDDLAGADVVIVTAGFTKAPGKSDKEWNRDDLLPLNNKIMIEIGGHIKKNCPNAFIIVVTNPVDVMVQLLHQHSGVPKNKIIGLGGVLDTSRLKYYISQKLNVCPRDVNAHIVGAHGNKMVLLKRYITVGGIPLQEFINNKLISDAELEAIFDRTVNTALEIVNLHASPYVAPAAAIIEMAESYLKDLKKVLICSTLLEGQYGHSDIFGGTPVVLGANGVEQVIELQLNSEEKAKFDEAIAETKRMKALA

The term inhibition denotes the change of the read-out against control, counted positive when it falls. On to `CN(C)CCNCc1ccc(-c2ccc3c(Nc4ccc(F)cc4Cl)ccnc3c2)o1`, for which the growth inhibition in test [1] and in test [4] was 100% (active) each time. Also, the inhibition in test [2] is 31%; in test [3], -9%. Further, the outcome in test [5], in test [6], in test [7] and in test [8] was inactive.
`CCCCCCCCn1ccc(=N)cc1`: the growth inhibition is 84% (active) in test [1] and 91% (active) in test [4]. In addition, the inhibition in test [2] was 49%; in test [3], -5%. Further, the result in test [5], in test [6], in test [7] and in test [8] was inactive.
As to `CCOC(=O)c1c(NC(=O)c2ccccc2)sc2c(O)c(CN(CC)CC)ccc12`, the growth inhibition in test [1] and in test [4] was 100% (active) in each case. In addition, the values for the inhibition in test [2] and in test [3] were 9% and 4%, respectively. For the same compound, the result in test [5], in test [6], in test [7] and in test [8] was inactive.
With `CN(C)CCCNc1ccnc2cc(Cl)ccc12`, the growth inhibition in test [1] and in test [4] was 100% (active) in each case. Also, the inhibition in test [2] is 10%; in test [3], 4%. Also, the outcome in test [5], in test [6], in test [7] and in test [8] was inactive.
Turning to `CCn1cc(C=C2Oc3c(ccc(O)c3CN3CCCCC3)C2=O)c2ccccc21`, the growth inhibition is 99% (active) in test [1] and 101% (active) in test [4]. Further, the inhibition was -9% in test [2] and -3% in test [3]. Further, the outcome in test [5], in test [6], in test [7] and in test [8] was inactive.
On to `COc1ccc2nccc([C@@H](O)CN3CCC(NCc4cc5oc(=O)n(C)c5cc4F)CC3)c2c1`, for which the growth inhibition in test [1] is 72% (active); in test [4], 99% (active). In addition, the inhibition in test [2] was -3%; in test [3] it was -2%. Moreover, the outcome in test [5], in test [6], in test [7] and in test [8] was inactive.
`O=C(NCc1cccc(F)c1)Nc1cccc(-c2ccc(-c3nc4ccc(F)cc4[nH]3)cc2)c1`: the growth inhibition in test [1] was 0%; in test [4], 84% (active). For the same compound, the inhibition was 46% in test [2] and -3% in test [3]. Moreover, the outcome in test [5], in test [6], in test [7] and in test [8] was inactive.
As for `O=C(NCC1Cc2cc(Oc3ccccc3)ccc2O1)c1ccc([N+](=O)[O-])o1` (stereo not given), the growth inhibition was 81% (active) in test [1] and 88% (active) in test [4]. Moreover, the inhibition in test [2] was 83% (active); in test [3], -3%. For the same compound, the outcome in test [5], in test [6], in test [7] and in test [8] was inactive.
Turning to `CCc1ccc(CN2CCCCC(NC(=O)c3cc(-c4ccccc4F)cs3)C2)cc1` (stereo not given), the results for the growth inhibition in test [1] and in test [4] were 12% and 87% (active), respectively. The figures for the inhibition in test [2] and in test [3] were 25% and -4%, respectively. Moreover, the result in test [5], in test [6], in test [7] and in test [8] was inactive.
As for `O=C(Nc1cccc(-c2ccc(-c3nc4ccc(C(F)(F)F)cc4[nH]3)cc2)c1)c1cnc[nH]1`, the results for the growth inhibition in test [1] and in test [4] were 21% and 91% (active), respectively. For the same compound, the inhibition is 16% in test [2] and -3% in test [3]. Moreover, the result in test [5], in test [6], in test [7] and in test [8] was inactive.
With `c1ccc(CNc2cc(-c3ccccn3)nc(-c3ccccn3)n2)cc1`, the growth inhibition in test [1] was 89% (active); in test [4] it was 84% (active). Besides, the inhibition in test [2] is 88% (active); in test [3] it was -2%. Also, the outcome in test [5], in test [6], in test [7] and in test [8] was inactive.
Regarding `CCOc1cc(C(=O)NCC2CCN(CC3CCCCC3)CC2)ccc1-c1nc2ccc(Cl)cc2[nH]1`, the growth inhibition in test [1] was 59% (active); in test [4], 98% (active). In addition, the inhibition was 14% in test [2] and -6% in test [3]. Moreover, the result in test [5], in test [6], in test [7] and in test [8] was inactive.
Take `COc1ccccc1N1CCN(CCCCNC(=O)c2ccc(NC(=O)c3cc(Cl)cc(Cl)c3)cc2)CC1`: the results for the growth inhibition in test [1] and in test [4] were 75% (active) and 101% (active), respectively. In addition, the inhibition in test [2] is 9%; in test [3] it was 2%. Also, the result in test [5], in test [6], in test [7] and in test [8] was inactive.
Regarding `COc1ccc2c(c1)CC(CNC[C@H](O)c1cccc(Cl)c1)CC2` (stereo not given in full), the growth inhibition is 73% (active) in test [1] and 94% (active) in test [4]. Besides, the inhibition in test [2] was 1%; in test [3], 7%. The outcome in test [5], in test [6], in test [7] and in test [8] was inactive.
For `CCCCCN1CCC(NS(=O)(=O)c2cccc(C(=O)Nc3cccc(C(F)(F)F)c3)c2)C1` (stereo not given), the growth inhibition in test [1] was 17%; in test [4], 86% (active). Further, the inhibition in test [2] is 25%; in test [3], -5%. Besides, the result in test [5], in test [6], in test [7] and in test [8] was inactive.
As to `Cc1c(N=O)cc(C(C)(C)C)c(O)c1C(=O)Nc1ccc([N+](=O)[O-])cc1Cl`, the growth inhibition is 98% (active) in test [1] and 100% (active) in test [4]. In addition, the inhibition in test [2] was 72% (active); in test [3], 1%. Moreover, the result in test [5], in test [6], in test [7] and in test [8] was inactive.
In the case of `Cc1cccc2[nH]c(-c3ccc(-c4cccc(NC(=O)CN5CCN(C)CC5)c4)s3)nc12`, the growth inhibition in test [1] was 51% (active); in test [4], 96% (active). Moreover, the results for the inhibition in test [2] and in test [3] were 7% and -3%, respectively. The result in test [5], in test [6], in test [7] and in test [8] was inactive.
In the case of `COc1ccc(S(=O)(=O)N2CCCc3ccc(Br)cc32)cc1N1CCN(C(=O)C(Cl)(Cl)Cl)CC1`, the figures for the growth inhibition in test [1] and in test [4] were 93% (active) and 97% (active), respectively. Further, the results for the inhibition in test [2] and in test [3] were 23% and 2%, respectively. For the same compound, the outcome in test [5], in test [6], in test [7] and in test [8] was inactive.
Regarding `Cc1cccc2[nH]c(-c3ccc(-c4cccc(CNCC5CCCO5)c4)cc3)nc12` (stereo not given), the growth inhibition in test [1] was 50% (active); in test [4], 101% (active). Moreover, the values for the inhibition in test [2] and in test [3] were 18% and -5%, respectively. The outcome in test [5], in test [6], in test [7] and in test [8] was inactive.
For the compound `Nc1nc(N)c2cc(S(=O)(=O)c3ccc4ccccc4c3)ccc2n1`, the growth inhibition was 51% (active) in test [1] and 95% (active) in test [4]. The inhibition was 14% in test [2] and 3% in test [3]. For the same compound, the outcome in test [5], in test [6], in test [7] and in test [8] was inactive.
